Measured values from PubChem BioAssay AID1159580 (chemical genetic matrix, 2015).
Among all 5,500 compounds or so, about 2,000 (36%) were called active. About 18% were inconclusive and are not listed. No stated cut-off is given here; in the data, active means normalized growth mostly below about 0.91 (no sharp cut-off); inconclusive means no clear call, values can overlap the other calls; inactive means mostly above about 0.92. This is one part of the list.

Assay: chemical genetic growth profiling, strain panel (AID 1159580);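 further: tested at 20 µM; growth read once vehicle control cultures reached saturation at 30 °C; 1 = growth at the plate median or of vehicle wells; lower values mean less growth of the strain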
Conditions: S. cerevisiae deletion strains, growth OD

Measured: normalized growth

C[C@H](N)CN1CCc2ccc(Br)cc21
inactive: locus YAL040C, strain CLN3, hits give low values 0.979 | locus YCL061C, strain MRC1 (second series), hits give low values 0.992 | locus YDR150W, strain NUM1, hits give low values 1 | locus YDR363W, strain ESC2, hits give low values 1.01 | locus YER002W, strain NOP16, hits give low values 0.992 | locus YGR078C, strain PAC10, hits give low values 1.02 | locus YJR075W, strain HOC1, hits give low values 1 | locus YMR307W, strain GAS1, hits give low values 1 | locus YNL153C, strain GIM3, hits give low values 0.997 | locus YNL175C, strain NOP13, hits give low values 1.01 | locus YNL197C, strain WHI3, hits give low values 1.02 | locus YNL224C, strain SQS1, hits give low values 1.01 | locus YOR083W, strain WHI5 (second series), hits give low values 1 | locus YPL055C, strain LGE1, hits give low values 0.968
